Broadly, the AC50 is the midpoint of the concentration-response curve, whichever way the signal moves.

Test [1] has as its target human Vascular Endothelial Growth Factor Receptor 3 (VEGFR3), FLT4 (gene 2324) (UniProt P35916). As to the kind of experiment: NVS_ENZ_hVEGFR3: NovaScreen (NVS) Enzymatic Assay for human Vascular Endothelial Growth Factor Receptor 3 (VEGFR3) (AID 2283229). The essentials:
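Chemicals first run in duplicate at 25 uM, with actives re-tested in concentration series to a top of 50 uM. Recombinant VEGFR3 activity measured after 1 h via fluorescence with mobility-shift product separation; inhibition fitted relative to DMSO.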

Test [2] concerns the target rabbit Imidazoline 2 Central (I2C), CKB (gene 100009085) (UniProt P00567). As to the kind of experiment: NVS_ENZ_rabI2C: NovaScreen (NVS) Enzymatic Assay for rabbit Imidazoline 2 Central (I2C) (AID 2283228). The essentials:
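Rabbit brain membranes, cell-free; readout by filter-based scintillation counting 1.5 hours after dosing, loss of signal vs DMSO. Initial duplicate test at 25 uM, then concentration-response with 50 uM top concentration.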

The target of test [3] is rat Constitutive Nitric Oxide Synthase (CNOS), Nos1 (gene 24598) (UniProt P29476). As to the kind of experiment: NVS_ENZ_rCNOS: NovaScreen (NVS) Enzymatic Assay for rat Constitutive Nitric Oxide Synthase (CNOS) (AID 2283236). The essentials:
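Single 25 uM duplicate screen, then concentration series to 50 uM for chemicals meeting threshold. Rat brain membrane-derived CNOS activity detected radiometrically by filtration and scintillation counting, 1 h after compound addition; DMSO as baseline.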

The target in test [4] is bovine Dopamine Receptor (DR), Non-selective Binding, DRD1 (gene 281125) (UniProt Q95136). As to the kind of experiment: NVS_GPCR_bDR_NonSelective: NovaScreen (NVS) G Protein-Coupled Receptor Assay for bovine Dopamine Receptor (DR), Non-selective Binding (AID 2283241). The essentials:
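Filter-based radioligand binding with bovine striatal membrane, incubated 1 h; DMSO as negative baseline. Initial duplicate single-point test at 25 uM preceded concentration series for actives.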

Test [5] concerns bovine Histamine 1 Receptor (H1), gene 281231. As to the kind of experiment: NVS_GPCR_bH1: NovaScreen (NVS) G Protein-Coupled Receptor Assay for bovine Histamine 1 Receptor (H1) (AID 2283246). The essentials:
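Hits from a 25 uM duplicate primary screen were retested in concentration series (top 50 uM); binding measured as scintillation-counted displacement of radioligand from bovine cerebellar membranes after 1 h, normalised to DMSO.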

The target of test [6] is human Serotonin, 5-Hydroxytryptamine Receptor 2A (5HT2A), HTR2A (gene 3356) (UniProt P28223). As to the kind of experiment: NVS_GPCR_h5HT2A: NovaScreen (NVS) G Protein-Coupled Receptor Assay for human Serotonin, 5-Hydroxytryptamine Receptor 2A (5HT2A) (AID 2283249). The essentials:
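Radioligand displacement on human cortex tissue extract, counted by filtration and scintillation 1.5 h post-dosing. Initial single-concentration screen at 25 uM in duplicate, concentration series in follow-up; DMSO as baseline.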

The target of test [7] is human Serotonin, 5-Hydroxytryptamine Receptor 7 (5HT7), HTR7 (gene 3363) (UniProt P34969). As to the kind of experiment: NVS_GPCR_h5HT7: NovaScreen (NVS) G Protein-Coupled Receptor Assay for human Serotonin, 5-Hydroxytryptamine Receptor 7 (5HT7) (AID 2283255).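 Further: hits reduce specific radioligand binding relative to DMSO.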 The essentials:
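Filter-bound radioactivity counted after 1 h, with loss of specific radioligand binding fitted against DMSO. Membrane protein came from CHO cells expressing human 5HT7. Chemicals were tested first at 25 uM in duplicate, then in concentration series if active.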

Test [8] has as its target human Vascular Endothelial Growth Factor Receptor 1 (VEGFR1), FLT1 (gene 2321) (UniProt P17948). As to the kind of experiment: NVS_ENZ_hVEGFR1: NovaScreen (NVS) Enzymatic Assay for human Vascular Endothelial Growth Factor Receptor 1 (VEGFR1) (AID 2283226). The essentials:
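Kinase activity of recombinant human VEGFR1 was read by fluorescence after electrophoretic separation of product from substrate, 1 h post-dosing; initial duplicate single-point testing at 25 uM, followed by concentration-series follow-up, with DMSO as baseline.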

Test [9] concerns the target human Vascular Endothelial Growth Factor Receptor 2 (VEGFR2), KDR (gene 3791) (UniProt P35968). As to the kind of experiment: NVS_ENZ_hVEGFR2: NovaScreen (NVS) Enzymatic Assay for human Vascular Endothelial Growth Factor Receptor 2 (VEGFR2) (AID 2283230). The essentials:
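Cell-free recombinant VEGFR2 kinase, fluorescent substrate with electrophoretic mobility-shift separation; read 1 h after dosing. Screened at 25 uM in duplicate, hits to concentration-response up to 50 uM; loss-of-signal versus DMSO.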

For test [10], the target named is sheep Cyclooxygenase-1 (Cox1), PTGS1 (gene 443551) (UniProt P05979). As to the kind of experiment: NVS_ENZ_oCOX1: NovaScreen (NVS) Enzymatic Assay for sheep Cyclooxygenase-1 (Cox1) (AID 2283239).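 Further: actives reduce cyclooxygenase activity so potencies are for inhibitors.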 The essentials:
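Absorbance read-out of cyclooxygenase activity in a cell-free preparation from sheep seminal vesicles, taken 0.66 hour after dosing. Initial testing was in duplicate at 25 uM, and confirmatory testing was run in concentration series.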

The test system of test [11] is guinea pig Muscarinic, Peripheral (Mperiperal) Receptor, Non-selective Binding, gene 100379235. As to the kind of experiment: NVS_GPCR_gMPeripheral_NonSelective: NovaScreen (NVS) G Protein-Coupled Receptor Assay for guinea pig Muscarinic, Peripheral (Mperiperal) Receptor, Non-selective Binding (AID 2283250). The essentials: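 Screened in duplicate at 25 uM, hits retested in concentration series to 50 uM max, using bladder membrane radioligand displacement from guinea pig. Filtration and scintillation counting 1 h post-dose, fitted relative to DMSO.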

Test [12] concerns the target human Adenosine A1 Receptor (AdoRA1), ADORA1 (gene 134) (UniProt P30542). As to the kind of experiment: NVS_GPCR_hAdoRA1: NovaScreen (NVS) G Protein-Coupled Receptor Assay for human Adenosine A1 Receptor (AdoRA1) (AID 2283254). The essentials:
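Radioligand competition binding on human cortical membranes, 1 h after compound addition; bound radioactivity read by filtration and scintillation counting. Loss of signal versus DMSO baseline scored as displacement; primary screen duplicate at 25 uM, actives retested in concentration series.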

In test [13] the target is human SRC Proto-Oncogene, Non-receptor Tyrosine Kinase (SRC), SRC (gene 6714) (UniProt P12931). As to the kind of experiment: NVS_ENZ_hSRC: NovaScreen (NVS) Enzymatic Assay for human SRC Proto-Oncogene, Non-receptor Tyrosine Kinase (SRC) (AID 2283223). The essentials: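 Compounds passing 30% inhibition at 25 uM (duplicate) were titrated to a top concentration of 50 uM. Enzyme activity read by fluorescence with mobility-shift substrate/product separation after 1 h; DMSO baseline.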

In test [14] the target is Adenosine receptor A1 (Bos taurus) (UniProt P28190). As to the kind of experiment: NVS_GPCR_bAdoR_NonSelective: NovaScreen (NVS) G Protein-Coupled Receptor Assay for bovine Adenosine Receptor (AdoR), Non-selective Binding (AID 2283244). The essentials: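 Cell-free binding with membranes from bovine striatum: radioligand displaced by test chemical, read after 1 h by filtration and scintillation. Single-point 25 uM duplicate primary, 50 uM top concentration in follow-up curves, DMSO baseline.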

The target in test [15] is guinea pig Leukotriene D4 Receptor (LTD4), CYSLTR1 (gene 100135514) (UniProt Q2NNR5). As to the kind of experiment: NVS_GPCR_gLTD4: NovaScreen (NVS) G Protein-Coupled Receptor Assay for guinea pig Leukotriene D4 Receptor (LTD4) (AID 2283248). The essentials:
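Guinea pig lung membrane preparation; bound radioligand measured by filter scintillation after 1 h, loss of signal versus DMSO marking displacement. Compounds tested at 25 uM in duplicate, hits retested to max 50 uM.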

Test [16] addresses human Serotonin, 5-Hydroxytryptamine Receptor 6 (5HT6), HTR6 (gene 3362) (UniProt P50406). As to the kind of experiment: NVS_GPCR_h5HT6: NovaScreen (NVS) G Protein-Coupled Receptor Assay for human Serotonin, 5-Hydroxytryptamine Receptor 6 (5HT6) (AID 2283253). The essentials: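 Filter scintillation counting of radioligand displacement from HEK293-expressed 5HT6, 1 hour post-dose, with loss of signal relative to DMSO. Single 25 uM duplicates first, with concentration series for confirmation.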

Test [17] addresses human Tropomyosin Receptor Kinase A (TRKA), NTRK1 (gene 4914) (UniProt P04629). As to the kind of experiment: NVS_ENZ_hTrkA: NovaScreen (NVS) Enzymatic Assay for human Tropomyosin Receptor Kinase A (TRKA) (AID 2283224). The essentials: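 Compounds were screened at 25 uM in duplicate, then concentration series to a 50 uM top for those meeting threshold (e.g. 30% inhibition). Enzyme was recombinant human TrkA, incubated 1 h. Product formation was quantified by fluorescence after mobility-shift separation.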

Test [18] concerns guinea pig Leukotriene B4 Receptor (LTB4), gene 100379538. As to the kind of experiment: NVS_GPCR_gLTB4: NovaScreen (NVS) G Protein-Coupled Receptor Assay for guinea pig Leukotriene B4 Receptor (LTB4) (AID 2283247). The essentials:
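Membranes from guinea pig spleen incubated 2 h with radioligand and compound; bound counts measured by filtration and scintillation. Screened first at 25 uM in duplicate, then actives titrated to a 50 uM top concentration relative to DMSO.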

Each structure is given as a SMILES string. Records with an inconclusive call do not appear. The source made the active and inactive calls. How the source made its calls: active means hit-call score of the fitted dose curve at least 0.9, where 1 is the maximum; inconclusive means response in the unintended direction; inactive means score below 0.9.

Chain of human Vascular Endothelial Growth Factor Receptor 1 (VEGFR1), FLT1 (gene 2321) (P17948 whole entry, looked up): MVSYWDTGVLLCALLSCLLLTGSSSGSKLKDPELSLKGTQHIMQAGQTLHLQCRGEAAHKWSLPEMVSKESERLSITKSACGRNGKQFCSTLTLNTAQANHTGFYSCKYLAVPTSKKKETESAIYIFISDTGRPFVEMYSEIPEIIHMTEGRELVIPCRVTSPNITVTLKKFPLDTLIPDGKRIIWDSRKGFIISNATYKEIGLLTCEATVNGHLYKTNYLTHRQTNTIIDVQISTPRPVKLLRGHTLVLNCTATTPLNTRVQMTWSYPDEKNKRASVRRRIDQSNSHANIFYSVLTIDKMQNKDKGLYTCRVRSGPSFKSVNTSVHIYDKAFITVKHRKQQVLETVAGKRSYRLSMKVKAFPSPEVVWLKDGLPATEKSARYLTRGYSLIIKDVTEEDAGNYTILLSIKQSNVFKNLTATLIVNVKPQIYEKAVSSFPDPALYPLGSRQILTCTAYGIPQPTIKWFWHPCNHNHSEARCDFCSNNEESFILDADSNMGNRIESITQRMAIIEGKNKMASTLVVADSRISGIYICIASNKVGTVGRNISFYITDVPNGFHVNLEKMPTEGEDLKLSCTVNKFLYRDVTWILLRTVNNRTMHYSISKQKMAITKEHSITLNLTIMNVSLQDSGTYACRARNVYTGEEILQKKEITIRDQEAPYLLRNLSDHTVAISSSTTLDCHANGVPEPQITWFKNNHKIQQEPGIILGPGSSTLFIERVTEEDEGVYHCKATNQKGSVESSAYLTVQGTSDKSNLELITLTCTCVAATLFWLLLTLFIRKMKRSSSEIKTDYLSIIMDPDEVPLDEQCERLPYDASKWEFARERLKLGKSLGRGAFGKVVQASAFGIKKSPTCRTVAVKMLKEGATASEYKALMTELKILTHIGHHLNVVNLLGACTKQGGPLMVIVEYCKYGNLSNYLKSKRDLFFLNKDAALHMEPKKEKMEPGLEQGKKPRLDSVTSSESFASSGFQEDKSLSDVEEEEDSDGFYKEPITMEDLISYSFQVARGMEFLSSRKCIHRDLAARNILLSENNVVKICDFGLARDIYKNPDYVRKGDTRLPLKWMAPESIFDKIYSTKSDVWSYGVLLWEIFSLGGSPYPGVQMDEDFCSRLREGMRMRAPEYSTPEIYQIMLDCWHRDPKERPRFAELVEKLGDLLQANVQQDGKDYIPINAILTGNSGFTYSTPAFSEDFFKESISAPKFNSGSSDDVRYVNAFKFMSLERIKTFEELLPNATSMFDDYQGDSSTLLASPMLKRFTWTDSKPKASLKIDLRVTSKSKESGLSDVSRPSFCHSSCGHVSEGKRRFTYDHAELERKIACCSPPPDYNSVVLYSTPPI
Chain of human Serotonin, 5-Hydroxytryptamine Receptor 2A (5HT2A), HTR2A (gene 3356) (P28223 whole entry, looked up): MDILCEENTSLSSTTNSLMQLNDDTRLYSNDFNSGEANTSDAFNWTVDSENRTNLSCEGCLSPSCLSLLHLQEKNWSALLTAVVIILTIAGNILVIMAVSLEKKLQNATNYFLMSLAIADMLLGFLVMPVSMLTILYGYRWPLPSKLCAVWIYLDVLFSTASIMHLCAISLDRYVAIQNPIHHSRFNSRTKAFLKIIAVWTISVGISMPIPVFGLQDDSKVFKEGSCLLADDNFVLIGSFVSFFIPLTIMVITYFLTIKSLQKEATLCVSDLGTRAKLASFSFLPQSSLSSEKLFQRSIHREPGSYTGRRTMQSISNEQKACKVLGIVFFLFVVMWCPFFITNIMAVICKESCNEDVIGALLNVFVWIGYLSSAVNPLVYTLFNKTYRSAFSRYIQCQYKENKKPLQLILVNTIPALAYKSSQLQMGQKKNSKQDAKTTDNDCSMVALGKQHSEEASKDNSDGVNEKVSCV
Chain of bovine Dopamine Receptor (DR), Non-selective Binding, DRD1 (gene 281125) (Q95136 whole entry, looked up): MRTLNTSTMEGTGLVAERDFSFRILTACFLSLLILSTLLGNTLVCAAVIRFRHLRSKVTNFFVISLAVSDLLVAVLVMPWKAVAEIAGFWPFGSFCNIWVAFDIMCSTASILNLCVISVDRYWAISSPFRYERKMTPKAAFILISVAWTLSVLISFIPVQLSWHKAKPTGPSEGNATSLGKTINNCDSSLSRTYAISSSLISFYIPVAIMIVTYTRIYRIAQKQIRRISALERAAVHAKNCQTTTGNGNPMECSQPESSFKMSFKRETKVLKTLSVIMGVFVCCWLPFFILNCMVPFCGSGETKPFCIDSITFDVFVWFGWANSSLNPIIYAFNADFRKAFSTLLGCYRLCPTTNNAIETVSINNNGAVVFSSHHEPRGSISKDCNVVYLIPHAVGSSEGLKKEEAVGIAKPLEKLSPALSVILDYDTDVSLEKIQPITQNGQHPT
Chain of human Vascular Endothelial Growth Factor Receptor 2 (VEGFR2), KDR (gene 3791) (P35968 whole entry, looked up): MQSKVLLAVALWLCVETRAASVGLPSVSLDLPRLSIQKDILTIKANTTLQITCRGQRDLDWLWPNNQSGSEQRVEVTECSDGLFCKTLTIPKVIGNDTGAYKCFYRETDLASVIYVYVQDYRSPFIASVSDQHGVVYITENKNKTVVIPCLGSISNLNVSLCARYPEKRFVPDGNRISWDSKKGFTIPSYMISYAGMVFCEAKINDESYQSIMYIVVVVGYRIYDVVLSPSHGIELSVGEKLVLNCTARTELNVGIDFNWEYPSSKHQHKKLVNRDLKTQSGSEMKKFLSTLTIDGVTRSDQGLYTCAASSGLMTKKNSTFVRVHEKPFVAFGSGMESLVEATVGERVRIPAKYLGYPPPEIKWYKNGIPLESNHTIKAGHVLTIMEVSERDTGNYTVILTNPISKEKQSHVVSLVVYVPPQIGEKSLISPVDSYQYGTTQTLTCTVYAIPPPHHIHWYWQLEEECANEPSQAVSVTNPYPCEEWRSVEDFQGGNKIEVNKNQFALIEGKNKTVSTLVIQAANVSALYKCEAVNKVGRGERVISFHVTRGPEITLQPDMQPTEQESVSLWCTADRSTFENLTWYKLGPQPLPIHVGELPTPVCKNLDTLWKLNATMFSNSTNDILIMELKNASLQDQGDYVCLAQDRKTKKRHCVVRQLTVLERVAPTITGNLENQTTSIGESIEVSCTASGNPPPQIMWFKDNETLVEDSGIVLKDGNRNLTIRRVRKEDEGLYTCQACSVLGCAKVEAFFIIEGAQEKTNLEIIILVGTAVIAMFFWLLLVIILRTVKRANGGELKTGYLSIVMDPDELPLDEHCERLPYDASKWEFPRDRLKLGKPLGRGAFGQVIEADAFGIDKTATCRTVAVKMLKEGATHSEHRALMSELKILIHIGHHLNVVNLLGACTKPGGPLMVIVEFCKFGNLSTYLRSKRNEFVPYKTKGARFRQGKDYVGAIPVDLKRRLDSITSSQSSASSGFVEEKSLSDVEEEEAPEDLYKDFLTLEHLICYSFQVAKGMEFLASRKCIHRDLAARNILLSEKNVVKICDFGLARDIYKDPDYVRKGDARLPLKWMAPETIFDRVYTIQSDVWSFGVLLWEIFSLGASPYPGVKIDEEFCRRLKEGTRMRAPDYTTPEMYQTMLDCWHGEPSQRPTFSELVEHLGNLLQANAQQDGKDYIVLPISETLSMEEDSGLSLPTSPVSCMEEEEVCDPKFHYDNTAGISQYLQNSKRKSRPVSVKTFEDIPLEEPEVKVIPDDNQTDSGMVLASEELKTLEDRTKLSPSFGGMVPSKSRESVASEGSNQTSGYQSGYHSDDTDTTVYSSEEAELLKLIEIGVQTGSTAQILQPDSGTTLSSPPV
Chain of rabbit Imidazoline 2 Central (I2C), CKB (gene 100009085) (P00567 whole entry, looked up): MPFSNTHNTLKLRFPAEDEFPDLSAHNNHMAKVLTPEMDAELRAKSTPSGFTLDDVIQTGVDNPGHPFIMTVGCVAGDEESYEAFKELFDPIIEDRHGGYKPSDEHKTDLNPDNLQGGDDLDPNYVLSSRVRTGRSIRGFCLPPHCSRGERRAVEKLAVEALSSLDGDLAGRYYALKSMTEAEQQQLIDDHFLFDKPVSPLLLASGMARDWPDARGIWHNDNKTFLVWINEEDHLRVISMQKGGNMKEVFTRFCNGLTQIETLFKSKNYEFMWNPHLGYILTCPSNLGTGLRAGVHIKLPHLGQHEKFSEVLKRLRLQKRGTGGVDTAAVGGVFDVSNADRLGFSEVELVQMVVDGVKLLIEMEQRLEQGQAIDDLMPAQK
Chain of human Serotonin, 5-Hydroxytryptamine Receptor 7 (5HT7), HTR7 (gene 3363) (P34969 whole entry, looked up): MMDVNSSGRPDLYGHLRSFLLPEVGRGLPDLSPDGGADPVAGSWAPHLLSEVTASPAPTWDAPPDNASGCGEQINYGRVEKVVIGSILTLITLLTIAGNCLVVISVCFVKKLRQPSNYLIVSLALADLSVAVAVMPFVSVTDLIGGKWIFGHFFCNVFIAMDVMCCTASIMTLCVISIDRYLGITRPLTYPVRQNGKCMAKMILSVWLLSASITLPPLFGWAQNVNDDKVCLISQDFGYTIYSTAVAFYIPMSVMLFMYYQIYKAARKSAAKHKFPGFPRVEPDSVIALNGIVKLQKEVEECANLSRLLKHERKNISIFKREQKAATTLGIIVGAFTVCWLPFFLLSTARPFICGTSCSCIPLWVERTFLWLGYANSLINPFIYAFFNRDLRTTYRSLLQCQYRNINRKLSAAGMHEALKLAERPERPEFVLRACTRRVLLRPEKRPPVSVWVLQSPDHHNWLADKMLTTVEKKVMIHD
Chain of sheep Cyclooxygenase-1 (Cox1), PTGS1 (gene 443551) (P05979 whole entry, looked up): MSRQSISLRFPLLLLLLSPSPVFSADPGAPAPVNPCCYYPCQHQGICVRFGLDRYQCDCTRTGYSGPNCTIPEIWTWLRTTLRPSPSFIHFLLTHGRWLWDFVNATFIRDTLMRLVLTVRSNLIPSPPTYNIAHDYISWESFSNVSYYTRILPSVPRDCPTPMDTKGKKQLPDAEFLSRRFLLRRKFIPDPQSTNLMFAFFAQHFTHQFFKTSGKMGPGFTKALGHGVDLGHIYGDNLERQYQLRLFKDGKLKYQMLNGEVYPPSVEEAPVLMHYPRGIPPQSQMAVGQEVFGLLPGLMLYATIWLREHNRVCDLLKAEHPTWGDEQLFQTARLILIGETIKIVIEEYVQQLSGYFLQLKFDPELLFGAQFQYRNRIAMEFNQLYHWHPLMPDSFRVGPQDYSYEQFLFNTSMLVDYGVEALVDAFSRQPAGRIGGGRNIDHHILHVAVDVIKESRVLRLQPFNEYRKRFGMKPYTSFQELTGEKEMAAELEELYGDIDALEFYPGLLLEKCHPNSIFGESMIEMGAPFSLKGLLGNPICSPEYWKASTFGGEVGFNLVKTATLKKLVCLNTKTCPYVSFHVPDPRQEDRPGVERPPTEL

As to `CC(O)CN(CCN(CC(C)O)CC(C)O)CC(C)O` (centres undefined), the compound was classed as inactive in test [1].

Turning to `O=c1[nH]c2ccc(S(=O)CCN3CCC(Cc4ccc(F)cc4)CC3)cc2o1` (centres undefined), the AC50 was 6.76 µM (active) in test [2]; 6.78 µM (active) in test [4]; 3.91 µM (active) in test [5]; 2.59 µM (active) in test [6]; 0.534 µM (active) in [7]. The outcome in [3] was inactive.

With `O=C(O)c1cc(N=Nc2ccc(S(=O)(=O)Nc3ccccn3)cc2)ccc1O`, the outcome in test [8], in test [1] and in [9] was inactive.

For `CC[C@H](C)C(=O)O[C@H]1C[C@@H](C)C=C2C=C[C@H](C)[C@H](CC[C@@H]3C[C@@H](O)CC(=O)O3)[C@H]21`, the compound was classed as inactive in [8], in test [1] and in test [9]. The AC50 in [10] is 34.3 µM (active).

For `CC[C@H]1CC[C@H](NCc2cc3c(cc2OC)[C@H]2C[C@H]2C(=O)N3C)[C@H](c2ccccc2)N1`, the AC50 in test [2] was 10.4 µM (active); in [6], 9.49 µM (active); in test [11], 1.05 µM (active); in test [12] it was 13.6 µM (active); in [7], 20.4 µM (active).

`CN(C)c1ccc(N=NS(=O)(=O)O)cc1`: the result in test [8], in test [1], in test [9] and in test [3] was inactive. Besides, the AC50 in test [2] is 23.8 µM (active).

With `COCCOc1cc2cc(C(=O)NC3CCN(C(C)C)CC3)n(CC(=O)Nc3ccc(Cl)cn3)c2cn1`, the result in test [13], in test [11] and in [12] was inactive.

In the case of `C=CC(=C)CCC=C(C)C`, the result in test [9] was inactive.

With `CCOc1cccc(-n2cc(C(=O)N3CCN(c4cc(C(=O)O)c5ccccc5c4)CC3)nc2-c2ccc(C)cc2)c1`, the result in test [9] and in [14] was inactive. For the same compound, the half-maximal activity concentration (AC50) is 19.8 µM (active) in [15], 14.3 µM (active) in test [12] and 23.8 µM (active) in test [7].

As for `Cc1[nH]cnc1C[C@H]1CCc2c(C)c3ccccc3n2C1=O`, the outcome in test [2] was inactive. Further, the AC50 in [4] was 8.58 µM (active); in test [6] it was 1.45 µM (active); in test [11] it was 10.5 µM (active); in [16] it was 0.399 µM (active); in test [7], 3.82 µM (active).

In the case of `Clc1nc(Cl)c(Cl)c(Cl)c1Cl`, the call in test [13] was inactive.

As to `O=C(O)c1cccc(Oc2ccccc2)c1`, the outcome in [17], in [1] and in test [18] was inactive.

With `Cn1c(=O)cc(Oc2ccc(F)cc2F)c2cnc(NCC(C)(C)O)nc21`, in [8], the concentration at half-maximal activity (AC50) is 29.9 µM (active). Further, the call in [9] was inactive.

Regarding `CCOCCOCCOCCO`, the compound was classed as inactive in test [9].

Regarding `COC(=O)c1c(Cl)c(Cl)c(C(=O)OC)c(Cl)c1Cl`, the compound was classed as inactive in test [1].

Take `CC(C)=CCC/C(C)=C\CO`: the compound was called inactive in test [9]. In test [10], the AC50 was 25 µM (active).

As for `COc1cccc(-c2ccc(/C=C\CN3CCCCCC3)cc2Cl)c1`, the half-maximal activity concentration (AC50) in test [2] was 22.6 µM (active); in [3], 29.9 µM (active); in test [4] it was 36.4 µM (active); in test [5], 8.81 µM (active); in test [6], 15.8 µM (active); in test [11], 11.1 µM (active). Besides, the AC50 in [7] is 17.5 µM (active). In addition, the call in [9] was inactive.

For the compound `CCN(C(=O)c1cc(C)cc(OC[C@H](C)Nc2ccncc2)c1)C(C)C`, the compound was called inactive in [2] and in [6].

As to `COc1ccc2sc(C(=O)Nc3nnn[nH]3)c(OC(C)C)c2c1`, the compound was classed as inactive in test [9] and in test [18].

For `CCOC(=O)c1ccc(C2CCC(NC[C@H](O)COc3ccc(O)c(NS(C)(=O)=O)c3)CC2)cc1` (some centres undefined), the AC50 was 23.4 µM (active) in [2]; 15.2 µM (active) in test [10]; 1.24 µM (active) in test [4]; 23.4 µM (active) in test [6]; 23.4 µM (active) in test [11]; 13 µM (active) in test [16]. Also, in test [7], the AC50 is 6.12 µM (active). Moreover, the compound was called inactive in [12].

(Values after PubChem BioAssay (EPA / NIEHS).)
